High-throughput results: PubChem BioAssay, NMMLSC
Shown are actives, neighbours in structure and some others; about 3.5% of the full set was active somewhere.
BoNT-A LC inh2 = BoNT/A light chain protease inhibitors, primary screen, biochemical, flow cytometry, MLPCN library; Botulinum neurotoxin type A light chain protease (Clostridium botulinum A str. ATCC 3502); multiplex microsphere protease substrate cleavage; inhibition, % at 10 µM; 0.17% of 360,000 active; AID 588499, 2011; note: plate controls were buffer without enzyme for full effect and enzyme alone for no effect
BoNT F protease = BoNT/F light chain protease inhibitors, primary screen, biochemical, flow cytometry, MLPCN library. Botulinum neurotoxin type F light chain protease (Clostridium botulinum). Multiplex microsphere protease cleavage assay. inhibition, % at 10 µM. 0.22% of 360,000 active; in the data active = inhibition above about 35%, passing the limit was not always enough; inconclusive = no clear call, values can overlap the other calls; note: plate controls were buffer without enzyme for full effect and enzyme alone for no effect
Anthrax LF prot = Bacillus anthracis LF protease inhibitors, primary screen, biochemical, multiplex microsphere, MLPCN library. Lethal factor (Bacillus anthracis), P15917. multiplex microsphere protease cleavage assay. inhibition, % at 10 µM. 0.12% of 360,000 active. AID 588501, 2011; note: plate controls were buffer without enzyme for full effect and enzyme alone for no effect
Target sequence (P15917 whole entry, looked up): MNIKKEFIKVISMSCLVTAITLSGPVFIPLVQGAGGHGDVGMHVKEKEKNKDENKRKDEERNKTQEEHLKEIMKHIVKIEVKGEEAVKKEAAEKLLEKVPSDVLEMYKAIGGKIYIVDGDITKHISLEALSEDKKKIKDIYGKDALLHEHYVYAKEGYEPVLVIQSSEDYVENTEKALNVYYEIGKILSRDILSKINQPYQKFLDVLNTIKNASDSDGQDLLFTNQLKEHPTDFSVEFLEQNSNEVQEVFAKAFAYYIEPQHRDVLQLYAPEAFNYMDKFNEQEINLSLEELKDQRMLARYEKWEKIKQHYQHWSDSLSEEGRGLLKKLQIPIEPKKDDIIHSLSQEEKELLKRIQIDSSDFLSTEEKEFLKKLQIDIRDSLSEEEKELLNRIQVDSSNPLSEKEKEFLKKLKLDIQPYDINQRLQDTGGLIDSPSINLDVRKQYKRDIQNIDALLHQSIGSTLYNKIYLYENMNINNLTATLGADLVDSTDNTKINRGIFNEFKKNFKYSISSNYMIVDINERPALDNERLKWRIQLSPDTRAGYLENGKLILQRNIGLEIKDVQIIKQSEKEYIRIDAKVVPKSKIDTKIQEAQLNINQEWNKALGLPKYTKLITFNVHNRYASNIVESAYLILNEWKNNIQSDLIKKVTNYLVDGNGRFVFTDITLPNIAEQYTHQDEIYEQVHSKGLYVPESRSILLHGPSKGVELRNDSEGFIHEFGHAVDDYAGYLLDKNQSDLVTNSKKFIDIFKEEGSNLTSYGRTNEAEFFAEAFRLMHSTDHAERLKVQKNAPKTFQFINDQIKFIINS
Autofluor counter = counter-screen for toxin protease inhibitors: compound fluorescence | compound autofluorescence counterscreen, microsphere flow cytometry; hits give high values | fluorescence intensity (concentration not given with the values) | 3.1% of 360,000 active; in the data active = fluorescence intensity above about 16000; inconclusive = no clear call, values can overlap the other calls
Active calls of the source: *; ? = inconclusive. Cut-off read from the data, not from the text of the source, unless noted: active = inhibition above about 30%; inconclusive = no clear call, values can overlap the other calls; inactive = below that.

SMILES | BoNT-A LC inh2 | BoNT F protease | Anthrax LF prot | Autofluor counter
CCN(N=O)c1ccc(C=C2C=Cc3ccccc32)cc1 | 0 | -13 | -7 | 3339
COc1cc(C2=NOC(C(=O)Nc3ccc(C)cc3)C2)cc(OC)c1OC (configuration not stated) | 2 | 1 | -2 | 19324*
CCCc1cn(S(=O)(=O)c2ccc(OC)cc2OC)nc1N | -4 | -6 | -3 | 17146*
CCN(CC)CCNc1ccnc2cc(Cl)ccc12 | 0 | 0 | 0 | 20811*
C=CCC1(CC=C)CCCN1C(=O)C1CCC(=O)N(CCc2ccc(OC)cc2)C1 (configuration not stated) | 0 | 3 | 4 | 6567
O=c1[nH]c(=O)n(Cc2ccco2)c(O)c1C=NCc1ccc2c(c1)OCO2 | 3 | 4 | -1 | 22050*
Nc1nnc(-c2cc3ccccc3oc2=O)s1 | -1 | 3 | 0 | 4215
COc1cccc(-c2nnc3sc(-c4cccs4)nn23)c1 | 0 | -8 | 4 | 8351
Cc1ccc(CC(=O)O/N=C(\N)c2ccncc2)cc1 | -1 | -5 | -2 | 4349
O=C(NCCCN1CCOCC1)c1cc(-c2ccc(Br)cc2)on1 | 15 | 14 | -16 | 18589*
CC(C)c1ccc(NC(=S)NCc2cccs2)cc1 | -4 | -6 | -2 | 21787*
O=C(Nc1ccccc1)C1CC(=O)N(Cc2ccccc2)C1 (configuration not stated) | 1 | -5 | -4 | 5762
O=C(COC(=O)c1ccc2c(c1)OCO2)NCc1ccc2c(c1)OCO2 | 4 | -1 | 14 | ?
Cc1ccc(C(=O)c2cc([N+](=O)[O-])ccc2N2CCN(C)CC2)cc1 | -1 | -1 | 0 | 6167
O=c1[nH]c(CSc2nnc(-c3ccncc3)n2Cc2ccco2)nc2ccccc12 | ? | -4 | -1 | 22482*
CCCC(=O)Nc1c(-c2ccc(OC)cc2)c(=O)c2ccccc2n1C | 0 | -3 | -4 | 11300
O=C(O)/C=C/C(=O)c1c(-c2ccccc2)[nH]c2ccccc12 | -4 | -48 | 10 | 3720
NC(=O)NC(c1ccccc1)c1ccccc1F (configuration not stated) | 0 | -3 | -2 | 23015*
Cn1c(SCC(=O)NC2CCCCCC2)nnc1-c1cccs1 | -1 | 10 | 0 | 2991
O=C(C1=C(O)C(=O)N(CCN2CCOCC2)C1c1cccc(Br)c1)c1cc2ccccc2o1 (configuration not stated) | 0 | 0 | -1 | 5688
CCc1ccc(N2CC(C(=O)NC3CCCCC3C)CC2=O)cc1 (configuration not stated) | 1 | 12 | -2 | 4021
CCC(Sc1ncccc1C(=O)OC(C)C)C(=O)NCc1ccco1 (configuration not stated) | 1 | 5 | 0 | 7901
COc1cccc(-n2c(O)c(C=NCc3ccc4c(c3)OCO4)c(=O)[nH]c2=O)c1 | 0 | 0 | 0 | 22432*
CCCC(=Nc1ccc(N)cc1)C1=C(O)C(C(=O)OC)C(C)(C)CC1=O (configuration not stated) | ? | 0 | -1 | 23098*
Cc1noc(C)c1C(=O)N1CCN(CCc2ccccc2)CC1 | ? | -6 | -1 | 24658*
SMILES | BoNT-A LC inh2 | BoNT F protease | Anthrax LF prot | Autofluor counter
Cc1cccn2cc(-c3ccc(F)cc3)nc12 | -1 | -2 | -3 | 23835*
CN(C)c1ccc(C=Nc2ccc(N(C)C)cc2)cc1 | 1 | -31 | -8 | 1945
O=C(COc1ccc(Br)cc1Br)NC(=S)N1CCCc2ccccc21 | 24 | 7 | 31* | 5356
CC1(NC(=O)c2cc(S(=O)(=O)N3CCCCC3)ccc2Cl)CCS(=O)(=O)C1 (configuration not stated) | -2 | -1 | 0 | 24171*
Cc1ccc(Sc2ccc(NC(=O)c3ccc(S(C)(=O)=O)cc3Cl)cc2)cc1 | ? | -1 | -9 | 21237*
COC(=O)c1nn(-c2ccc(OC)cc2)c(=O)cc1Oc1cccc(Cl)c1 | ? | -4 | 0 | 20164*
CCC12CN3CCN(CC(C3)C1O)C2 (configuration not stated) | -1 | -12 | -6 | 6215
CC(=O)N1CCN(Cc2nc3cc(NC(=O)Cn4nc(C)c5ccccc5c4=O)ccc3n2C)CC1 | 0 | -7 | -1 | 9828
CCCCC1(CC)C(=O)NC(=O)NC1=Nc1ccc(OC)cc1 (configuration not stated) | 3 | 5 | -1 | 21503*
Cc1nc2ccc(NC(=O)c3ccc(N4C(=O)CCC4=O)cc3)cc2s1 | 0 | 3 | -2 | 4535
COc1ccc(-c2ccc(-c3nnc(-c4cc(OC)ccc4OC)o3)cc2)cc1 | ? | 0 | 1 | 22687*
COC(=O)C1=C(C)NC(=O)NC1c1ccc2ccccc2c1 (configuration not stated) | -3 | 8 | -18 | 3936
COc1ccccc1/C=C/C(=O)c1ccc(Cl)cc1 | -2 | -2 | -2 | 24068*
O=C(CNc1ccccc1)N/N=C/c1ccc([N+](=O)[O-])o1 | -3 | -7 | -1 | 24670*
O=C(NCc1ccc(F)cc1)N1CCN(C(=O)c2ccccc2)CC1 | ? | ? | ? | 5379
O=C(CCNC(=O)c1ccc(Br)o1)NCc1ccccn1 | -5 | -5 | -4 | 24852*
Cc1cc(C)c(NC(=O)C(C)Sc2nc3ccc(N4C(=O)c5ccccc5C4=O)cc3s2)c(C)c1 (configuration not stated) | ? | 0 | -2 | 16290*
O=C1C(c2ccc(F)cc2)N(C2CCCCC2)C(=O)CN1C1CCCC1 (configuration not stated) | 0 | 4 | 1 | 9764
N#CCCN(Cc1ccccc1)C(=O)CCC(=O)c1ccc(F)cc1 | 0 | -4 | -1 | 3697
CCCN(CCC)S(=O)(=O)c1ccc(NS(=O)(=O)c2ccc(F)cc2)cc1 | -2 | -1 | -3 | 17098*
CC(=O)CSc1nc(C(F)(F)F)cc(=O)n1-c1ccccc1 | -1 | -3 | -2 | 20676*
Cc1cc(C)cc(NC(=O)CSc2nc3nc(C)cc(C)n3n2)c1 | 0 | -9 | -4 | 4141
COc1ccc2[nH]c(=O)c(CN(C(=O)c3ccncc3)C(C)C)cc2c1 | 0 | -4 | -2 | 2505
CC(C)C(NCc1c(Cl)cccc1Cl)C(=O)O (configuration not stated) | 5 | 7 | -1 | 21266*
CCOc1ccccc1NC(=O)c1cc2ccccc2o1 | 0 | -14 | -6 | 3566
Cc1cc(/C=C(/C#N)C(=O)Nc2ccccc2)c(C)n1-c1cccnc1 | -1 | -5 | -3 | 3330
Cc1ccc(C)c(C(=O)COC(=O)CNS(=O)(=O)c2ccccc2)c1 | -5 | -9 | -2 | 4205
O=C(O)c1cc(S(=O)(=O)NC(Cc2c[nH]c3ccccc23)C(=O)O)ccc1Cl (configuration not stated) | -3 | -16 | -2 | 3999
COc1cccc(C(=O)CN(C(=O)c2ccc(Cl)c(Cl)c2)N2C(=O)C3CCCCC3C2=O)c1 (configuration not stated) | -2 | -3 | -3 | 17192*
